The panel holds about 83,000 compounds, 20% with a hit somewhere; the sample as a whole holds those more often.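 Activity criterion: percent growth below 10, measured after cells in 96-well plates were exposed to a single compound concentration for 48 hours.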 The source made the active and inactive calls.
What was measured:
Experiment in all cases: NCI-60 one-dose screen, 48 h (100 = growth as untreated, 0 = no growth, -100 = all killed)
Details in all cases: 10 µM
DU-145 prostate = test system: DU-145 prostate
K-562 leukemia = test system: K-562 leukemia
MDA-MB-231 breast = test system: MDA-MB-231 breast
RXF 393 renal = test system: RXF 393 renal
SF-268 CNS = test system: SF-268 CNS
SF-295 CNS = test system: SF-295 CNS
SF-539 CNS = test system: SF-539 CNS
UACC-257 melanoma = test system: UACC-257 melanoma
M14 melanoma = test system: M14 melanoma
HCT-15 colon = test system: HCT-15 colon
HT29 colon = test system: HT29 colon
SNB-75 CNS = test system: SNB-75 CNS
SNB-19 CNS = test system: SNB-19 CNS
U251 CNS = test system: U251 CNS
SK-MEL-5 melanoma = test system: SK-MEL-5 melanoma
UACC-62 melanoma = test system: UACC-62 melanoma
LOX IMVI melanoma = test system: LOX IMVI melanoma
SK-MEL-28 melanoma = test system: SK-MEL-28 melanoma
PC-3 prostate = test system: PC-3 prostate
MALME-3M melanoma = test system: MALME-3M melanoma

Measured: growth

COc1ccc(C2CC(c3cc(OC)c(OC)c(OC)c3)=NN2)cc1 (stereo not drawn)
inactive: DU-145 prostate 91.5% | K-562 leukemia 11.2% | MDA-MB-231 breast 86.8% | RXF 393 renal 92.5% | SF-268 CNS 74.2% | SF-295 CNS 48.1% | SF-539 CNS 78.7% | UACC-257 melanoma 120% | M14 melanoma 92.6% | HCT-15 colon 36.2% | HT29 colon 29.9% | SNB-75 CNS 68.5% | SNB-19 CNS 68.3% | U251 CNS 26.2% | SK-MEL-5 melanoma 81.4% | UACC-62 melanoma 67% | LOX IMVI melanoma 43.9% | SK-MEL-28 melanoma 113%

COc1cc(C2CC(c3ccc4c(c3)OCO4)=NN2c2ccccc2)cc(OC)c1OC (stereo not drawn)
inactive: DU-145 prostate 107% | K-562 leukemia 48.8% | MDA-MB-231 breast 82.2% | RXF 393 renal 106% | SF-268 CNS 83.6% | SF-295 CNS 91.2% | UACC-257 melanoma 90.3% | M14 melanoma 91.6% | HCT-15 colon 81% | SNB-75 CNS 58.8% | SNB-19 CNS 84.8% | U251 CNS 38.9% | PC-3 prostate 92.6% | SK-MEL-5 melanoma 86% | UACC-62 melanoma 76.7% | LOX IMVI melanoma 89.4% | SK-MEL-28 melanoma 99.7%

COc1ccc(-c2nn(-c3cccc(Cl)c3)cc2-c2c(C#N)c(=O)n3[nH]c(-c4ccccc4)nc3c2C#N)cc1
inactive: DU-145 prostate 102% | K-562 leukemia 78.3% | MDA-MB-231 breast 87.1% | RXF 393 renal 95.9% | SF-268 CNS 101% | SF-295 CNS 58.8% | SF-539 CNS 100% | UACC-257 melanoma 110% | M14 melanoma 109% | HCT-15 colon 93.4% | HT29 colon 96.9% | SNB-75 CNS 80.3% | SNB-19 CNS 90.9% | PC-3 prostate 101% | SK-MEL-5 melanoma 96.4% | UACC-62 melanoma 99.3% | LOX IMVI melanoma 87.6% | SK-MEL-28 melanoma 115%

O=C(c1ccccc1)N(C(=O)c1ccccc1)N1CCCC1
inactive: DU-145 prostate 113% | K-562 leukemia 101% | MDA-MB-231 breast 117% | RXF 393 renal 110% | SF-268 CNS 98.7% | SF-295 CNS 104% | SF-539 CNS 99.9% | M14 melanoma 102% | HCT-15 colon 107% | SNB-75 CNS 87.3% | SNB-19 CNS 107% | PC-3 prostate 88.4% | SK-MEL-5 melanoma 98.4% | UACC-62 melanoma 85.8% | LOX IMVI melanoma 90.9% | SK-MEL-28 melanoma 114%

CSc1nc(S(C)(=O)=O)nc2[nH]c(=O)[nH]c12
inactive: DU-145 prostate 116% | K-562 leukemia 108% | MDA-MB-231 breast 89.7% | RXF 393 renal 110% | SF-268 CNS 101% | SF-539 CNS 99.1% | UACC-257 melanoma 105% | M14 melanoma 96.7% | HCT-15 colon 94.9% | HT29 colon 99.5% | SNB-75 CNS 97% | SNB-19 CNS 99.8% | U251 CNS 105% | PC-3 prostate 106% | SK-MEL-5 melanoma 103% | UACC-62 melanoma 98.9% | LOX IMVI melanoma 108% | SK-MEL-28 melanoma 126%

Cc1nn(-c2ccccc2)c2nc(Cl)c(C=O)c(-c3ccccc3)c12
inactive: DU-145 prostate 101% | K-562 leukemia 77.3% | MDA-MB-231 breast 96.5% | RXF 393 renal 105% | SF-268 CNS 90.2% | UACC-257 melanoma 98.3% | HCT-15 colon 94.8% | HT29 colon 56.7% | SNB-75 CNS 106% | SNB-19 CNS 95.6% | U251 CNS 92.8% | PC-3 prostate 77.4% | SK-MEL-5 melanoma 87.1% | UACC-62 melanoma 79.4% | LOX IMVI melanoma 86.9% | SK-MEL-28 melanoma 107%

Nc1ncc(-c2cnn(C3CCNCC3)c2)cc1-c1nc2ccccc2o1
active: K-562 leukemia -60% | RXF 393 renal -29.5% | SF-268 CNS -0.542% | SF-539 CNS -33.8% | UACC-257 melanoma -82% | M14 melanoma -88.7% | HT29 colon -4.71% | UACC-62 melanoma -67.1% | LOX IMVI melanoma -80.6% | SK-MEL-28 melanoma -86.8%
inactive: DU-145 prostate 15.2% | MDA-MB-231 breast 27.1% | SF-295 CNS 94.5% | HCT-15 colon 12.4% | SNB-75 CNS 13.2% | SNB-19 CNS 35.8% | U251 CNS 13.1% | SK-MEL-5 melanoma 26.9%

Cc1ccc(NC(=S)NNC(=S)Nc2ccc(C)cc2)cc1
inactive: DU-145 prostate 102% | K-562 leukemia 19.4% | MDA-MB-231 breast 72.5% | RXF 393 renal 91.5% | SF-268 CNS 85% | SF-295 CNS 30% | SF-539 CNS 62.5% | UACC-257 melanoma 75.8% | HCT-15 colon 44.1% | HT29 colon 82.6% | SNB-75 CNS 40.2% | SNB-19 CNS 65.4% | U251 CNS 56.8% | PC-3 prostate 77.2% | SK-MEL-5 melanoma 55.6% | UACC-62 melanoma 48.2% | LOX IMVI melanoma 75.3% | SK-MEL-28 melanoma 70.8%

CCOC(=O)Cn1c(=O)c2sc3ncccc3c2n2nnc(-c3ccccc3)c12
inactive: DU-145 prostate 119% | K-562 leukemia 96.4% | MDA-MB-231 breast 87.2% | RXF 393 renal 112% | SF-268 CNS 112% | SF-295 CNS 110% | SF-539 CNS 105% | UACC-257 melanoma 108% | M14 melanoma 99% | HCT-15 colon 107% | HT29 colon 107% | SNB-75 CNS 77.2% | U251 CNS 104% | PC-3 prostate 94.8% | SK-MEL-5 melanoma 104% | UACC-62 melanoma 90.5% | LOX IMVI melanoma 97.4%

COc1cc(N)c2ncccc2c1SC
inactive: DU-145 prostate 104% | K-562 leukemia 122% | MDA-MB-231 breast 95.1% | RXF 393 renal 121% | SF-268 CNS 91.2% | SF-295 CNS 109% | SF-539 CNS 114% | UACC-257 melanoma 98.3% | M14 melanoma 104% | HCT-15 colon 112% | SNB-75 CNS 91% | U251 CNS 102% | PC-3 prostate 101% | SK-MEL-5 melanoma 107% | UACC-62 melanoma 110% | LOX IMVI melanoma 93.1% | SK-MEL-28 melanoma 106%

COc1ccc(Cc2cnc(N)nc2N)cc1OC
inactive: DU-145 prostate 114% | MALME-3M melanoma 113% | MDA-MB-231 breast 95.3% | RXF 393 renal 105% | SF-268 CNS 106% | SF-295 CNS 96.2% | SF-539 CNS 107% | UACC-257 melanoma 100% | M14 melanoma 108% | HCT-15 colon 101% | HT29 colon 99% | SNB-75 CNS 79.4% | SNB-19 CNS 100% | U251 CNS 97.1% | PC-3 prostate 88.6% | SK-MEL-5 melanoma 101% | UACC-62 melanoma 96.9% | LOX IMVI melanoma 97% | SK-MEL-28 melanoma 119%

Clc1ccc2c(c1)C(N1CCNCC1)=Nc1ccccc1O2
active: MALME-3M melanoma 2.69% | UACC-257 melanoma -18.3% | SK-MEL-28 melanoma -10.9%
inactive: DU-145 prostate 68.4% | MDA-MB-231 breast 19.4% | RXF 393 renal 27.2% | SF-268 CNS 52.9% | SF-295 CNS 58% | SF-539 CNS 73.4% | M14 melanoma 15.7% | HCT-15 colon 47.5% | HT29 colon 11.6% | SNB-75 CNS 16.4% | SNB-19 CNS 67.6% | U251 CNS 41.7% | PC-3 prostate 40% | SK-MEL-5 melanoma 10.4% | UACC-62 melanoma 30.4% | LOX IMVI melanoma 39%

CCN(CC)CCCC(C)N=C(C1=C(C(=NC(C)CCCN(CC)CC)c2cccc(OC)c2)C(=O)NC1=O)c1cccc(OC)c1 (stereo not drawn)
active: DU-145 prostate -5.08% | K-562 leukemia -44.2% | RXF 393 renal -64.8% | SF-268 CNS -29.5% | SF-295 CNS -53.5% | SF-539 CNS -85.3% | UACC-257 melanoma -95.2% | M14 melanoma -77.5% | HCT-15 colon -30.7% | HT29 colon -10.5% | SNB-75 CNS -28.5% | U251 CNS -51.3% | PC-3 prostate 3.15% | SK-MEL-5 melanoma -93.8% | UACC-62 melanoma -75.4% | LOX IMVI melanoma -73.9% | SK-MEL-28 melanoma -69.1%

CN1CCN(C2=Nc3ccccc3Oc3ccc(Cl)cc32)CC1
inactive: DU-145 prostate 108% | MALME-3M melanoma 91.7% | MDA-MB-231 breast 76% | RXF 393 renal 108% | SF-268 CNS 109% | SF-295 CNS 94.8% | SF-539 CNS 111% | UACC-257 melanoma 96.5% | M14 melanoma 103% | HCT-15 colon 103% | HT29 colon 88.3% | SNB-75 CNS 59.5% | SNB-19 CNS 104% | U251 CNS 102% | PC-3 prostate 83.8% | SK-MEL-5 melanoma 96.7% | UACC-62 melanoma 98.7% | LOX IMVI melanoma 103% | SK-MEL-28 melanoma 110%

COc1ccc2nc3cc(Cl)ccc3c(Nc3cc(CN4CCCC4)c(O)c(CN4CCCC4)c3)c2n1
active: MALME-3M melanoma -73.6% | MDA-MB-231 breast -21.6% | RXF 393 renal -68.9% | SF-268 CNS -25.1% | SF-295 CNS -26.8% | SF-539 CNS -21.6% | UACC-257 melanoma -87.3% | M14 melanoma -82.5% | HCT-15 colon 5.6% | HT29 colon 1.23% | SNB-75 CNS -64.4% | PC-3 prostate 6.93% | SK-MEL-5 melanoma -96.1% | UACC-62 melanoma -23.4% | LOX IMVI melanoma -8.24% | SK-MEL-28 melanoma -21.8%
inactive: DU-145 prostate 18.2% | SNB-19 CNS 14.5% | U251 CNS 10.4%

Nc1nc(Cl)nc2c1ncn2C1O[C@H](CO)[C@@H](O)[C@@H]1F (stereo partly drawn)
inactive: MALME-3M melanoma 60.9% | MDA-MB-231 breast 70% | RXF 393 renal 42.2% | SF-295 CNS 14.2% | SF-539 CNS 37.7% | UACC-257 melanoma 22.7% | HCT-15 colon 48.1% | HT29 colon 41.2% | SNB-75 CNS 37% | SNB-19 CNS 19% | PC-3 prostate 60.5% | SK-MEL-5 melanoma 32.1% | SK-MEL-28 melanoma 73.8%
active: DU-145 prostate -3.84% | SF-268 CNS 9.03% | M14 melanoma -48.4% | UACC-62 melanoma -10.3% | LOX IMVI melanoma 4.83%

COc1cc2nc(SCC(=O)Nc3cc(OC)c(OC)c(OC)c3)n(Cc3ccccc3)c(=O)c2cc1OC
inactive: DU-145 prostate 54.6% | MALME-3M melanoma 45.6% | MDA-MB-231 breast 41% | RXF 393 renal 36.7% | SF-268 CNS 39.5% | SF-295 CNS 45.8% | UACC-257 melanoma 20.6% | M14 melanoma 39.3% | HCT-15 colon 90.2% | HT29 colon 61.9% | SNB-19 CNS 63.7% | PC-3 prostate 35.8% | SK-MEL-5 melanoma 67.2% | UACC-62 melanoma 76.3% | LOX IMVI melanoma 68.7% | SK-MEL-28 melanoma 60.5%
active: SF-539 CNS 6.77% | SNB-75 CNS -1.98% | U251 CNS 6.92%

— PubChem BioAssay (NCI)
